PubChem BioAssay AID504651 (National Center for Advancing Translational Sciences (NCATS), 2011)
Out of some 360,000 compounds screened, about 130 (0.036%) were called active. The sample as a whole holds a higher share of actives than the screen did. Values without a mark were called inactive. No stated cut-off is given here; in the data, active means potentiation above about 30%; inactive means the rest.

Target: D(1A) dopamine receptor (Homo sapiens) (UniProt P21728)
Test: Potentiators of Human D1 Dopamine Receptor: qHTS; further: 0% is about no effect
Conditions: HEK293 TREx D1 cells, calcium flux, dopamine EC20 potentiation; at 10 µM; hits give high values
Excerpt: Dopamine receptors (DARs) are involved in the etiology and/or therapy of a number of neuropsychiatric and endocrine disorders. For instance, all receptor-based antiparkinsonian drugs work via stimulating the D1 DAR subtype whereas all FDA-approved antipsychotic agents are antagonists of this receptor. […] There are three different types of allosteric modulators that we are seeking, two of which will stimulate or augment receptor signaling, allosteric agonists and potentiators, while the third, allosteric antagonists, will attenuate receptor signaling. The present primary screening assay measures compound potentiation of an EC20 dopamine response by tracking calcium flux in a […], inducible Hek293 Trex D1 cell line.
NIH Chemical Genomics Center [NCGC]
NIH Molecular Libraries Probe Centers Network [MLPCN]
Assay Submitter (PI): David Sibley
Freshly passaged cells are plated in 1536 well black, clear bottom plates at a density of 4000 cells/well in 3 ul of complete media containing 1x tetracycline inducer. After an overnight incubation at 30 C in 5% CO2, cells are loaded with 2 ul of the no wash Calcium Assay Kit (ABD Bioquest) and incubated at room temperature for 30 to 90 minutes. A 10 cycle (1 second/cycle) baseline measurement is taken and then the FDSS online 1536 pintool delivers 23 nl of compound library (as well as dopamine controls) to the plate. The plate is measured for kinetically at 1 cycle/sec for 180 seconds and is considered to be the agonist portion of the assay (eg, compounds which activate a positive calcium response during this portion are flagged as potential agonists). Following the 180 second read, 1 ul of an EC20 of dopamine is delivered by an onboard pipette head. Measurements are taken kinetically for an additional 180 seconds.

Chain of D(1A) dopamine receptor (Homo sapiens) (P21728 whole entry, looked up): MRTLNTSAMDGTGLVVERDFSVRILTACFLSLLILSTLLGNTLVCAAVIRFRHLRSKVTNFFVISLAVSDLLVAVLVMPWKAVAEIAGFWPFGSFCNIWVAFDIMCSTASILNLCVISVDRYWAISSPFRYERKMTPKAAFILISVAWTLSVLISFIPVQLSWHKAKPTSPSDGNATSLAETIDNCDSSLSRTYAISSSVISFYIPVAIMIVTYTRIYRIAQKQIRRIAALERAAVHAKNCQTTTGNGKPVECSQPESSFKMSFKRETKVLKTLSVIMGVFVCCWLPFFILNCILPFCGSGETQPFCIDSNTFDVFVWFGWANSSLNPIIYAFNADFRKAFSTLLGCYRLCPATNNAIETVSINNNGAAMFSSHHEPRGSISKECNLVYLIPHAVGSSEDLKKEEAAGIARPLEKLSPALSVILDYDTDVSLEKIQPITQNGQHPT

Compound | potentiation
Cc1ccc(C)c(Cn2c(=O)n(CCC(=O)NCc3ccc4c(c3)OCO4)c(=O)c3sccc32)c1 | 0.75%
Cc1cc2c(s1)c1cnn(Cc3c(F)cccc3Cl)c(=O)c1n2C | -3.2%
CCc1ccccc1NC(=O)c1ccc2nc(CCc3ccccc3)oc2c1 | 1%
Cc1cc(C)c(NC(=O)CSc2nc3nccnc3c(=O)n2CCc2c[nH]c3ccccc23)c(C)c1 | -2.8%
Cc1ccc(-c2cc(N)n(Cc3cccc(Cl)c3)n2)cc1 | -4.4%
COc1ccc(N2CCN(C(=O)[C@@H](NC(=O)c3cc(OC)cc(OC)c3)C(C)C)CC2)cc1 | -4.25%
Cc1ccc(O)c(NC(=O)CCS(=O)(=O)c2nc(-c3ccc4c(c3)OCO4)cc(C(F)(F)F)n2)c1 | -1.35%
Cc1c(Cl)cccc1NC(=O)c1noc2c1CCCC2 | 2.2%
CCc1ccccc1NC(=O)CSc1nnc(-c2ccccc2)c(-c2ccccc2)n1 | 1%
O=C(NCc1nnc(C(=O)Nc2ccc(C(F)(F)F)cc2Cl)o1)c1ccccc1 | -8.2%
Cc1ccc(CNC(=O)Cn2c(=O)ccc3cc(S(=O)(=O)N4CCCC4)ccc32)cc1 | -0.25%
CCN1CCN(CCCNC(=O)c2cnn(-c3ccc(C)cc3C)c2C2CCN(C(=O)OC(C)(C)C)CC2)CC1 | -2.55%
O=[S+]([O-])(c1ccc2c(c1)OCCO2)N1CCN([S+](=O)([O-])c2c(Cl)cc(Cl)cc2Br)CC1 | -3.2%
O=C(CC1N=C2c3ccccc3N=C(SCc3ccc(F)cc3)N2C1=O)NCc1cccs1 (stereo not given) | -0.25%
CN(C(=O)c1ccc2c(c1)N(Cc1cccc(Cl)c1)C(=O)c1ccccc1S2=O)C1CCCCC1 (stereo not given) | 0.2%
COc1ccc(Cl)cc1NC(=O)Cn1c(=O)c2ccccc2n2nncc12 | 1.65%
COCCNC(=O)c1ccc2c(c1)N=C(C)c1cc(C)ccc1S2 | 0.1%
CCC(=O)N1CCc2cc(CNS(=O)(=O)c3ccc(Br)s3)ccc21 | -0.5%
O=C(CCS(=O)(=O)c1ccccc1)N(Cc1cccnc1)c1nc2c(F)cccc2s1 | -1.7%
COc1ccc2c(Sc3ccc(C)cc3)c(C(=O)NC(C)c3ccccc3)[nH]c2c1 (stereo not given) | -3.25%
CCOc1cccc(CNC(=O)c2ccc(N3CCCC3)c(NC(=O)Nc3ccccc3CC)c2)c1 | -0.4%
COc1cc(-c2cc3n(C)c(C)c(CCC(=O)Nc4ccc(F)cc4)c(=O)n3n2)cc(OC)c1OC | 0.6%

Compound | potentiation
Cc1c(C(=O)N2CCCC2)oc2c1-c1nn(CC(=O)NCc3ccc(OC(C)C)cc3)cc1CC2 | -0.75%
N#Cc1nc(Nc2cc(F)cc(Cl)c2)nc(NC2CCCC2)n1 | -0.2%
O=C1C(F)N([S+](=O)([O-])c2ccc3c(c2)OCCO3)CCN1[S+](=O)([O-])c1c(F)cccc1F (stereo not given) | 5.45%
CCN1C(=O)c2ccccc2S(=O)c2ccc(C(=O)NCc3ccc(F)cc3)cc21 (stereo not given) | 3%
COc1ccc([N+](=O)[O-])cc1-c1nc2ccccc2nc1-c1ccccc1 | 30.4% (active)
Cc1ccc(-c2cc(C(=O)Oc3ccccc3Cl)no2)cc1C | 0.6%
Cc1ccc2ccc3c(c2n1)NS(=O)(=O)c1ccccc1-3 | 1.45%
CC(C)NC(=O)NC(=O)CSc1nnc(-c2ccccc2F)n1N | 35% (active)
COc1ccc(S(=O)(=O)Nc2cccc3cccnc23)c(N)c1 | -3.75%
COc1ccc(OC)c(-c2nc(C(N)=O)c3c(n2)n(-c2ccc4c(c2)OCO4)c(=O)n3C)c1 | 0.75%
CCOc1ccccc1NC(=O)CSc1ncc(S(=O)(=O)c2ccc(C(C)(C)C)cc2)c(=O)[nH]1 | 2.25%
NS(=O)(=O)c1ccc(-c2ccc(/C=C3\SC(=O)NC3=O)o2)cc1 | 0.85%
CC1=C(c2ccc(C)c(C)c2)S(=O)(=O)NC1=NCc1ccccc1Cl | -1.4%
COc1ccc(Cl)cc1NC(=O)CCn1c(=O)c2cccn2c2ccccc21 | -4.3%
CCCC(=O)Nc1cc(C(=O)NCc2ccc(OC)cc2)ccc1S(=O)(=O)c1ccc(Cl)cc1 | -6.15%
Oc1ccc(Cl)cc1C1C=C(c2ccc3c(c2)OCO3)NC(c2c(F)cccc2Cl)N1 (stereo not given) | -3.2%
COc1ccccc1N1CCN(C(CNC(=O)C(=O)NCc2ccc(C)cc2)c2cccnc2)CC1 (stereo not given) | 3.55%
CCn1c2ccccc2c2nnc(SCC(=O)O)nc21 | -1.3%
CCOc1ccc(C2C(C#N)=C(N)N(N(C)C)C3=C2C(=O)CCC3)cc1 (stereo not given) | -0.15%
Cc1ccc(Cn2c(C)c3cnn(CC(=O)NCc4ccccc4)c(=O)c3c2C)cc1 | -1.5%
CCCS(=O)(=O)c1ncc(Cl)c(C(=O)Nc2scc(-c3ccccc3)c2C(=O)OCC)n1 | -3.7%
CC(C)CCN(C(=O)Nc1ccc(Cl)c(Cl)c1)C(C)c1cccs1 (stereo not given) | -1.95%

Compound | potentiation
O=C(COc1ccccc1)NCc1ccc2c(c1)CCN2C(=O)c1ccc(F)cc1 | -2.1%
Cn1c(=O)n(Cc2c(F)cccc2Cl)c(=O)c2c1nc1n2CCN1c1ccc(F)cc1 | -3.15%
N#Cc1nc(Nc2cccc(Cl)c2)nc(NC2CCCC2)n1 | -2.6%
CCOc1ccccc1NC(=O)Cn1c(=O)n(-c2cccc(C)c2)c(=O)c2c1c1cc(OC)ccc1n2C | 3.65%
CCOc1ccc(C2C3=C(CCCC3=O)N(CC(=O)O)C3=C2C(=O)CCC3)cc1 | 36% (active)
N#CN1CCC(NC(=O)c2ccc(F)cc2)CC1 | -0.05%
CCOc1ccc(-c2cc3nc(C4CCN(C(=O)OC(C)(C)C)CC4)c(C(=O)Nc4ccc(C(=O)OC)cc4)cn3n2)cc1 | -0.6%
O=S(=O)(c1ccc2c(c1)OCCO2)N1CCN(S(=O)(=O)c2cc(F)ccc2F)CC1 | -0.7%
COc1cc(CN(CC2CCCO2)C(=O)c2ccccc2F)cc(OC)c1OC (stereo not given) | 5%
CC(NC(=O)c1cc(Sc2ccc(F)cc2F)nc2ccccc12)c1ccccc1 (stereo not given) | -2.8%
Oc1ccc(Cl)cc1C1C=C(c2ccc3c(c2)OCO3)NC(c2ccc(F)c(Br)c2)N1 (stereo not given) | 1.65%
Brc1ccc(C2CC(c3ccccc3)=Nc3ccccc3N2)cc1 (stereo not given) | -5.6%
COc1ccc(C2C3=C(CCCC3=O)N(CC(=O)O)C3=C2C(=O)CCC3)cc1 | 1%
COc1cc2c(cc1OC)C(c1cccc([N+](=O)[O-])c1)=NCC2 | -1.3%
Cc1cccc(Cn2c(=O)n(CCC(=O)NCCc3ccc(Cl)cc3)c(=O)c3sccc32)c1 | 0.55%
O=c1c(NCc2cccs2)nccn1-c1ccccc1 | 0.1%
COc1ccc(OC)c(NC(=O)CSc2nc3ccccc3nc2N2CCCCC2)c1 | -3.85%
CN1C(=O)/C(=C\c2ccc(-c3ccccc3)o2)SC1=S | 39.7% (active)
CCCOc1ccc(NC(=O)CC2C(=O)N(c3ccccc3)C(=O)N2Cc2ccco2)cc1 (stereo not given) | -2.9%
CCOC(=O)c1cccc(NC(=O)c2cc(CN3CCCC3)on2)c1 | -7.25%
CC(C)Cn1c(=O)c2ccccc2n2c(CCC(=O)N3CCN(c4cccc(Cl)c4)CC3)nnc12 | -1.35%
COc1ccc(C2=NC(c3ccncc3)=Nc3ccc(Br)cc3N2)cc1 | 3.45%

Compound | potentiation
O=C(c1ccc2c(c1)N(Cc1ccc(Cl)cc1)C(=O)c1ccccc1S2(=O)=O)N1CCCCC1 | -1.9%
Cc1ccc(C)c(CNC(=O)c2cc3ccccn3n2)c1 | -6.6%
Cc1ccc(S(=O)(=O)N2CCc3cc(C(=O)Nc4ccc(Cl)cc4C)ccc32)cc1 | -2.8%
CCCN1CCN(CCCNC(=O)c2ccc3nc(Cc4ccccc4)oc3c2)CC1 | -0.6%
COc1cccc(CNC(=O)c2ccc3c(c2)N(Cc2ccc(C(F)(F)F)cc2)C(=O)c2ccccc2S3)c1OC | -5.65%
Cc1c(-c2nc(-c3ccc4c(c3)OCO4)no2)nnn1-c1ccc(Br)cc1F | -2.8%
Cc1ccsc1CN(C(=O)c1oc2ccc(Br)cc2c1C)C1CCS(=O)(=O)C1 (stereo not given) | 0.7%
Cc1cc(C)c2oc(C(=O)Nc3c(C(=O)Nc4ccccc4)oc4ccccc34)cc(=O)c2c1 | 0.8%
Cc1oc2ncnc(N3CCOCC3)c2c1C(=O)NCCc1ccccc1 | 2.6%
Cc1cc(NS(=O)(=O)c2ccc3oc(=O)c4ncn(C)c4c3c2)ccc1Br | -5.95%
CN1CCN(c2ccccc2NC(=O)COc2ccc(C3CCCCC3)cc2)CC1 | 37.7% (active)
Cc1c(CCNC(=O)c2ccc(C(F)(F)F)cc2)sc2nc(-c3ccc(F)cc3)nn12 | -2.3%
CCCCS(=O)(=O)c1oc(-c2cccs2)nc1S(=O)(=O)c1ccccc1 | -0.2%
CCc1nn(CC(=O)NCC(C)c2ccccc2)c(=O)c2cc3occc3n12 (stereo not given) | -5.55%
COc1ccc(-c2nc(Cn3c(=O)cc(C)c4c(C)nn(-c5ccccc5)c43)c(C)o2)c(OC)c1 | -4.4%
CN=C1S/C(=C\c2ccc(Sc3ccc(Cl)cc3)o2)C(=O)N1C | 5.08%
O=c1n(Cc2cccc(C(F)(F)F)c2)c2ccccc2c2nc(-c3ccccc3)nn12 | 0.85%
CN(C)c1ccc(C(=O)NCC(=O)OC(C(=O)Nc2cc(C(F)(F)F)ccc2Cl)c2ccccc2)cc1 (stereo not given) | -1.25%
O=C(CNC(=O)c1ccc(Cl)cc1Cl)OC(C(=O)Nc1cc(C(F)(F)F)ccc1Cl)c1ccccc1 (stereo not given) | -4%
